Source: PubChem
Hits are enriched below; roughly 21% of the tested compounds scored in any of these assays.
IL1B secr inh = qHTS for Inhibitors of Inflammasome Signaling: IL-1-beta AlphaLISA Primary Screen. 360,000 compounds, 4.7% hits. activity change, % at 57.5 µM. THP-1 LPS/ATP IL-1B secretion, AlphaLISA, 16 h; stronger effect = lower value; in the data active means activity change below about -50%; inconclusive means mostly about -30% to -49%
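Secreted IL-1B measured by AlphaLISA bead assay after 16 h compound exposure of THP-1 cells; compounds (final up to 57.5 uM) added 1 h before LPS (250 ng/mL) and ATP (1.25 mM) stimulation; lower signal means less secretion.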
RORg inh = qHTS for inhibitors of ROR gamma transcriptional activity. AID 2551, 2010. 310,000 compounds, 5.4% hits. Potency, µM (highest dose often 53.6 µM), usual class: inhibitors. Drosophila S2 Gal4-RORgamma UAS-luciferase reporter, 20 h. Nuclear receptor ROR-gamma (Mus musculus), P51450; further: nearly all actives have a fitted effect of over 60% in size
Target sequence (P51450 whole entry, looked up, the tested form may be a part): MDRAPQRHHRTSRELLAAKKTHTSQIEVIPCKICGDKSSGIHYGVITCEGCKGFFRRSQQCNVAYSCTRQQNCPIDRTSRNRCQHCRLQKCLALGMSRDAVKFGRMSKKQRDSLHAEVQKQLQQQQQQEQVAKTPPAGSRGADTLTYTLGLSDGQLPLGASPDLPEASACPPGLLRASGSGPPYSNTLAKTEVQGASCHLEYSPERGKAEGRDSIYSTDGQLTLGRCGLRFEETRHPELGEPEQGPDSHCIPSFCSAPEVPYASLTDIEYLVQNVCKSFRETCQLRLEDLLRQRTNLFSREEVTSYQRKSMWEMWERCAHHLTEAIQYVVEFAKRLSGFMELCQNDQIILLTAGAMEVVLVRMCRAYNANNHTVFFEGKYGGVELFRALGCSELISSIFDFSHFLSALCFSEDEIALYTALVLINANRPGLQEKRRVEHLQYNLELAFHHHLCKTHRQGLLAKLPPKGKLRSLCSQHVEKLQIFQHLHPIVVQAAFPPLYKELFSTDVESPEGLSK
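ROR gamma transcriptional activity was tracked as Gal4-UAS luciferase output in stably transfected Drosophila Schneider cells, with compound added 1 hr before 700 uM copper sulfate induction and a 20 hr ambient-temperature incubation.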
DT40 TDP1 CPT = qHTS for Inhibitors of human tyrosyl-DNA phosphodiesterase 1 (TDP1): qHTS in cells in presence of CPT; chicken DT40 Tdp1-/-;hTDP1 cells + 20 nM CPT, ATP luminescence, 48 h; 420,000 compounds, 12% hits; Potency, µM (doses to about 46.2 µM), actives largely listed as inhibitors; further: nearly all actives have a fitted effect of over 55% in size
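Cell growth measured by CellTiter-Glo luminescence after a minimum 48 h, 37 C compound exposure with 20 nM CPT in Tdp1-knockout DT40 cells stably expressing hTDP1, seeded 400/well; qHTS titration format.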
TDP1 cell noCPT = qHTS for Inhibitors of human tyrosyl-DNA phosphodiesterase 1 (TDP1): qHTS in cells in absence of CPT | DT40 Tdp1-/- hTDP1 cells, no CPT, ATP luminescence, 48 h | Potency, µM (titrated, usually from 46.2 µM), usual class: inhibitors | 420,000 compounds, 15% hits | AID 686978, 2013; further: nearly all actives have a fitted effect of over 55% in size
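Chicken DT40 Tdp1-/- cells stably complemented with human TDP1 were seeded at 400 cells/well with DMSO in place of 20 nM camptothecin. After compound pinning, cells grew at least 48 hr at 37 °C; viability read by CellTiter-Glo luminescence.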
ELG1 DNA repair = qHTS screen for small molecules that inhibit ELG1-dependent DNA repair in human embryonic kidney (HEK293T) cells expressing luciferase-tagged ELG1; HEK293T ELG1-luciferase reporter, luminescence, 16 h; DNA damage induced by 5-fluorouridine; 330,000 compounds, 2.3% hits; AID 504467, 2011; Potency, µM (doses to about 46.1 µM), hits mostly inhibitors; further: nearly all actives have a fitted effect of over 55% in size
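In this reporter screen, reduction of luminescence relative to DMSO vehicle indicated activity. Compounds and 5-fluorouridine were added together to 2,000 cells per well, incubated for 16 hr at 37 °C, then developed with ONE-Glo.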
Gal4-VP16 FLuc = VP16 counterscreen qHTS for inhibitors of ROR gamma transcriptional activity | 310,000 compounds, 3.5% hits | Drosophila S2 Gal4-VP16 UAS-luciferase, luminescence, 20 h | Potency, µM (highest dose often 53.6 µM), most hits filed as inhibitors;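 further: Gal4-VP16 expression switched on by copper sulfate through the metallothionein promoter; nearly all actives have a fitted effect of over 50% in size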
Hits are given with their value; n = inactive; u = inconclusive; x = no result shown; [ ] = another dose, or the depositor's remark. Unless noted, the call rests on the fitted dose curve; in most records, active means well fitted curve in the direction sought with a large enough effect; inconclusive means small, poorly fitted or top-dose-only effect, or another doubt; inactive means no such curve, though single readings can be large; an effect the other way counts as inactive or inconclusive.

SMILES | IL1B secr inh | RORg inh | DT40 TDP1 CPT | TDP1 cell noCPT | ELG1 DNA repair | Gal4-VP16 FLuc
COc1ccc(-c2nc3c4ccccc4n(CC(=O)N4CCN(c5ccccc5OC)CC4)c(=O)n3n2)cc1 | x | x | u | n | x | x
COc1ccc(-n2ncc3c(N4CCN(c5cccc(C)c5)C(C)C4)ncnc32)cc1 (stereo not given) | x | x | 2.9µM | 10µM | x | x
O=C(Nc1ccc2c(c1)OCO2)c1cc(C2CCCCN2S(=O)(=O)c2cccs2)on1 (stereo not given) | n | x | u | 23µM | x | x
NS(=O)(=O)c1cccc(C(=O)NC2CCSc3ccccc32)c1 (stereo not given) | n | u | n | n | n | n
Cc1noc(C)c1S(=O)(=O)N1CCN(S(=O)(=O)c2ccccc2C#N)CC1 | n | n | n | n | n | n
CN(C)c1ccnc2sc(C(=O)NCc3ccccc3)c(N)c12 | x | u | 16µM | u | u | n
CCN1CCCC1CN(Cc1cc2ccc(C)cc2[nH]c1=O)C(=S)Nc1cccc(OC)c1 (stereo not given) | -77 | n | u | 29µM | n | n
CCOc1ccc(C(=O)NCC(=O)OCC(=O)Nc2nnc(-c3ccccc3)o2)cc1 | n | x | n | n | n | x
Cc1nn(-c2ccc(N3CCCC3)nn2)c(C)c1CCC(=O)N1CCN(c2ccc(F)cc2)CC1 | x | x | 15µM | u | x | x
O=C(COc1ccc2c(c1)OCO2)Nc1nncs1 | n | u | n | n | u | n
COc1ccc(C(=O)NCCNc2nc3cc(C)cc(C)c3cc2C#N)nc1 | n | x | n | n | x | x
CCCCCn1c(=O)[nH]c2cc(C(=O)NCc3ccc(F)cc3)ccc2c1=O | x | x | n | n | x | x
Cc1ccc(S(=O)(=O)N(CC(=O)NCC2CCCO2)Cc2cccc(C)c2)cc1 (stereo not given) | n | n | n | n | n | n
CCC(C)CN1C(=O)CN(S(C)(=O)=O)CC1(C)C(=O)NC(C)C (stereo not given) | n | x | n | n | x | x
CCN(CC)CCn1c(SCC(=O)NCCC2=CCCCC2)nc2c(sc3ccccc32)c1=O | -60 | n | u | u | n | n
CCSc1nnc(NC(=O)[C@@H](NC(=O)c2ccc(C(C)(C)C)cc2)C(C)C)s1 | n | n | 26µM | 21µM | n | n
CC(=O)O/N=C/c1c(C)c(C=O)n2ccccc12 | n | n | u | n | n | n
C=CCOc1ccc(C2C(C#N)=C(N)N(Nc3ccccc3)C3=C2C(=O)CCC3)cc1OC (stereo not given) | n | u | u | 16µM | n | n
O=C(NC[C@@H]1CCCN2CCCC[C@H]12)c1cnn(-c2nccc(-c3ccco3)n2)c1C1CC1 | x | x | n[9.04 µM] | n | x | x
Cc1ccsc1/C=N\NC(=O)Cn1nnc2ccccc21 | n | 14µM | u | 18µM | n | u
Cc1c(-c2nnc(SCC(=O)Nc3ccccc3F)o2)nnn1-c1ccc(F)cc1 | x | x | n | n | x | x
COc1ccc(NC(=O)Cn2ccn(Cc3ccccc3)c(=O)c2=O)cc1Cl | x | x | n | n | x | x
Cc1ccc(CCNC(=O)c2ccc3c(c2)N(Cc2ccccc2)C(=O)c2ccccc2S3=O)cc1 (stereo not given) | x | x | 16µM | 15µM | x | x
O=C(Nc1ccc(F)cc1F)Nc1csc2ccccc12 | -92 | n | u | 23µM | n | u
O=C1/C(=C/c2cccnc2)Oc2cc(OS(=O)(=O)c3ccccc3)ccc21 | n | n | u | 16µM | n | u
SMILES | IL1B secr inh | RORg inh | DT40 TDP1 CPT | TDP1 cell noCPT | ELG1 DNA repair | Gal4-VP16 FLuc
Cc1nn2c(=O)cc(COc3ccc(/C=C(\C#N)C(=O)Nc4ccccc4)cc3Cl)nc2s1 | x | x | n | 20.6µM | x | x
COc1cccc(CN2CCCC(N3CCc4ccccc4C3)C2)c1O (stereo not given) | n | n | n | n | u | n
OC(c1ccccc1)(c1nc(-c2cccc3cccnc23)cs1)C(F)(F)F (stereo not given) | n | x | 23.1µM | u | x | x
COc1ccc(-c2cc3nc(C)c(CCC(=O)N4CCN(c5ccc(F)cc5)CC4)c(C)n3n2)c(OC)c1 | x | x | 23µM | 16µM | x | x
COC(=O)c1c(NC(=O)COC(=O)c2ccc(NC(=O)CC#N)cc2)sc2c1CCCCC2 | n | n | n | u | u | n
CC(NC(=O)c1ccco1)C(c1cccs1)N1CCN(c2ccc(F)cc2)CC1 (stereo not given) | -72 | n | 18µM | 23µM | u | u
CCc1nnc(SCc2nc(-c3ccc(OC)cc3)oc2C)c2cc3sccc3n12 | x | x | n | n | x | x
O=C(Nc1ccc(C(=O)OC2CCCCC2)cc1)c1ccncc1 | n | u | u | u | u | n
O=C(CC1N=C2c3ccccc3N=C(SCc3ccc(F)cc3)N2C1=O)NC1CCCCC1 (stereo not given) | x | x | u | 16µM | x | x
COc1ccc(NC(=O)c2c(C)noc2C)cc1S(=O)(=O)N1CCCCC1 | n | x | n | u | x | x
O=C(CCN1C(=O)/C(=C/c2ccccc2)SC1=S)NC1CCS(=O)(=O)C1 (stereo not given) | n | n | n | n | n | u
Cc1[nH]c2ccccc2c1C(=O)CSC(=S)N1CCOCC1 | n | n | n | n | u | n
CC(/C=N/n1c(-c2cc(C)[nH]n2)n[nH]c1=S)=C\c1ccccc1 | n | 8.91µM | u | u | n | u
Cc1ccc(-c2csc(C(O)(c3ccccc3)C(F)(F)F)n2)cc1C (stereo not given) | n | x | u | 16.4µM | x | x
Cc1cccc(-c2nc(=S)c3c(n2Cc2ccco2)CCCC3)c1 | n | 11µM | 21µM | u | n | u
COc1cc(-c2cnc3ccccc3c2)cc2c1OCCN(S(=O)(=O)C[C@]13CC[C@H](CC1=O)C3(C)C)C2 | x | x | n[9.04 µM] | u | x | x
COC(CNC(=O)c1ccc2nc(-c3cccs3)c(-c3cccs3)nc2c1)OC | -51 | n[10 µM] | 18µM | 13µM | u | n
COC(=O)c1cc(OC)c(OC)c(OC)c1NC(=O)c1cc(=O)n(C)c(=O)n1C | x | x | n | n | x | x
CCOCN(C(=O)Cn1c(CC(C)C)nc2ccccc21)c1c(C)cccc1CC | x | x | u | 23µM | x | x
COC(=O)C1(C(=O)OC)CC2=C[C@H](CC2=O)Cc2ccccc2[C@@H]1C[N+](=O)[O-] | x | n | x | x | x | n
COc1ccc(CN(C)C(=O)C(Cc2ccccc2)NC(=O)c2ccccc2)c(OC)c1 (stereo not given) | n | x | u | 20.6µM | u | x
COc1cc(NC(=O)c2cn(C3CCCC3)c(=O)c3c2c2ccccc2n3C)cc(OC)c1OC | x | x | u | 18µM | x | x
COc1ccc(NC(=O)Cn2c(=O)n(Cc3nc(-c4ccccc4)no3)c(=O)c3ccccc32)cc1Cl | x | x | n | u | x | x
O=C(COc1ccccc1F)Nc1ccc2nc(SCCOc3ccccc3)sc2c1 | x | x | u | n | x | x
